# Laboratory results as given in the supplement of paper PMC10849652.
# Targets with a hit are over-represented here; the source holds about 7,900 in all. About 0.6% of all pairs of compound and target were hits. Unmarked numbers belong to inactive results.
# Tests used:
# Experiment in all cases: log2 fold change, soluble protein after heating vs DMSO (PISA); higher = thermal stabilisation; K562 cells, 10 uM, 30 min; active = over 0.2 and 3.5 SD of the protein, either way, in both replicates (recomputed)
# [1] = compound: Cc1cn(-c2cc(NC(=O)c3ccc(C)c(Nc4nccc(-c5cccnc5)n4)c3)cc(C(F)(F)F)c2)cn1 [nilotinib]
# Summary of the method: (§1)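 K562 cells at 2×10^6 cells/mL were given 10 μM compound for 30 min. Aliquots then went through 3 min of heating across 48°C-58°C, were pooled, and were extracted in PBS with 0.5% NP-40 at 4°C, and the supernatant after 21,000xg for 90 min was quantified by TMTpro 16plex LC-MS/MS with channel sums equalised. Thermal stability relative to control samples, from duplicates, is given as log2 fold change.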
# [2] = compound: Cc1nc(Nc2n[nH]c3c2CN(C(=O)N[C@H](CN(C)C)c2ccccc2)C3(C)C)c2sccc2n1
# Summary of the method: as §1
# [3] = compound: Cc1ncc(-c2ccnc(Nc3ccc(S(C)(=O)=O)cc3)n2)n1C(C)C
# Summary of the method: as §1
# [4] = compound: NC(=O)Nc1cc(-c2cccc(F)c2)sc1C(=O)N[C@H]1CCCNC1
# Summary of the method: as §1
# [5] = compound: NCC(=O)Nc1ccc(-n2nc(C(F)(F)F)cc2-c2ccc3c(ccc4ccccc43)c2)cc1
# Summary of the method: as §1
# [6] = compound: Nc1ccccc1NC(=O)c1ccc(CNC(=O)OCc2cccnc2)cc1 [entinostat]
# Summary of the method: as §1
# [7] = compound: O=C1NC(=O)C(c2cnc3ccccn23)=C1c1cn2c3c(cc(F)cc13)CN(C(=O)N1CCCCC1)CC2
# Summary of the method: as §1
# [8] = compound: Cn1cc(-c2ccc3c(c2)CCN3C(=O)Cc2cccc(C(F)(F)F)c2)c2c(N)ncnc21
# Summary of the method: as §1
# [9] = compound: Cc1ccc(NC(=O)c2ccc(CN3CC[C@H](N(C)C)C3)c(C(F)(F)F)c2)cc1Nc1nccc(-c2cncnc2)n1 [bafetinib]
# Summary of the method: as §1
# [10] = compound: Cc1nc(Nc2ncc(C(=O)Nc3c(C)cccc3Cl)s2)cc(N2CCN(CCO)CC2)n1 [dasatinib]
# Summary of the method: as §1
# [11] = compound: NC(=O)c1cnc(N[C@@H]2CCCC[C@@H]2N)nc1Nc1cccc(-n2nccn2)c1
# Summary of the method: as §1
# [12] = compound: Cc1cccc(CC(=O)N2CCc3c2ccc(-c2cn(C)c4ncnc(N)c24)c3F)n1
# Summary of the method: as §1
# [13] = compound: Cn1cncc1[C@@](N)(c1ccc(Cl)cc1)c1ccc2c(c1)c(-c1cccc(Cl)c1)cc(=O)n2C [tipifarnib]
# Summary of the method: as §1
# [14] = compound: FC(F)(F)c1ccc(/C=C/c2nc(COc3ccc(CCCCn4ccnn4)cc3)co2)cc1 [mubritinib]
# Summary of the method: as §1
# [15] = compound: NC1(c2ccc(-c3nc4ccn5c(=O)[nH]nc5c4cc3-c3ccccc3)cc2)CCC1
# Summary of the method: as §1
# [16] = compound: O=C(CCCCCCC(=O)Nc1ccccc1)NO [vorinostat]
# Summary of the method: as §1
# [17] = compound: O=C(O)c1ccc2c(c1)nc(Nc1cccc(Cl)c1)c1ccncc12 [silmitasertib]
# Summary of the method: as §1
# [18] = compound: Cn1cc(-c2ccc3nnc(C(F)(F)c4ccc5ncccc5c4)n3n2)cn1
# Summary of the method: as §1
# [19] = compound: O=C(CCCCCCNC(=O)c1cnc(N(c2ccccc2)c2ccccc2Cl)nc1)NO [citarinostat]
# Summary of the method: as §1
# [20] = compound: c1cc(OCCN2CCCCC2)cc(-c2n[nH]c3ccc(-c4nnc[nH]4)cc23)c1
# Summary of the method: as §1
# Chain of UniProt Q86YN1 (Q86YN1 whole entry, looked up): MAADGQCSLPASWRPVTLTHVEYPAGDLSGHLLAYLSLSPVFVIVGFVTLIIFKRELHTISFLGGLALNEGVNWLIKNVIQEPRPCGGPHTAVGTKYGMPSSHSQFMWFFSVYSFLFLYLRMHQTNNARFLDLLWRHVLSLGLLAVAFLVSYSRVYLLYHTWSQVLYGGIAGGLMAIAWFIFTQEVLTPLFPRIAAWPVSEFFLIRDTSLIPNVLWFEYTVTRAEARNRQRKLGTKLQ
# Chain of UniProt A1L3X0 (A1L3X0 whole entry, looked up): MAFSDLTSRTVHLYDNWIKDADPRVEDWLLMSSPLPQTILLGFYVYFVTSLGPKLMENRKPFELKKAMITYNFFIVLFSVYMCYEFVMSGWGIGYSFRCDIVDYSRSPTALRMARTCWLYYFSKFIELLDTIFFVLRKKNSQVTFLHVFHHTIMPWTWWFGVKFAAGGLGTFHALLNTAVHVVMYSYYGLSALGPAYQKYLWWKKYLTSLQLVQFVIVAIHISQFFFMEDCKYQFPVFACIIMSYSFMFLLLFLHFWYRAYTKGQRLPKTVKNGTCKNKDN
# Chain of UniProt Q2TBE0 (Q2TBE0 whole entry, looked up): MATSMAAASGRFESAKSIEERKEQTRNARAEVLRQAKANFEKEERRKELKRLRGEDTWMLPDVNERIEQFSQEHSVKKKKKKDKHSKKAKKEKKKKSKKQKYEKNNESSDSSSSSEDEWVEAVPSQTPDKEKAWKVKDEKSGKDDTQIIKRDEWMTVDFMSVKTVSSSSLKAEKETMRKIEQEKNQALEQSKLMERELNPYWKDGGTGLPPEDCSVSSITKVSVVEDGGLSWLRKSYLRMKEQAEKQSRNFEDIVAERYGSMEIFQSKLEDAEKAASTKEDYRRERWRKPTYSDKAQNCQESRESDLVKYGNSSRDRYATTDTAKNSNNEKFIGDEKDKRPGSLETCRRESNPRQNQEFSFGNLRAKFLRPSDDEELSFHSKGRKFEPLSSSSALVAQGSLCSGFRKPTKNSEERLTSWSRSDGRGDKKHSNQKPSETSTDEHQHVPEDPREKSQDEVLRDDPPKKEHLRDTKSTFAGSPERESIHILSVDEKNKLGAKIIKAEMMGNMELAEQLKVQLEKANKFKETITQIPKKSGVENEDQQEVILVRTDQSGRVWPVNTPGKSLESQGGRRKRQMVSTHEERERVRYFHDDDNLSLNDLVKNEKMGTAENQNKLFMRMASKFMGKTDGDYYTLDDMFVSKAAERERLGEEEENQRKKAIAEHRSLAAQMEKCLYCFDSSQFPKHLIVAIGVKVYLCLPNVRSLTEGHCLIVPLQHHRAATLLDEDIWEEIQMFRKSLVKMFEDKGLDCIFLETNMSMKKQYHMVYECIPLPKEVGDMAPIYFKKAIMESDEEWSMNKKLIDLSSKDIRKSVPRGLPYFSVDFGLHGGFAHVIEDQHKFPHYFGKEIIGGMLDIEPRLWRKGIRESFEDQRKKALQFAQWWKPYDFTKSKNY
# Chain of UniProt Q9Y6B2 (Q9Y6B2 whole entry, looked up): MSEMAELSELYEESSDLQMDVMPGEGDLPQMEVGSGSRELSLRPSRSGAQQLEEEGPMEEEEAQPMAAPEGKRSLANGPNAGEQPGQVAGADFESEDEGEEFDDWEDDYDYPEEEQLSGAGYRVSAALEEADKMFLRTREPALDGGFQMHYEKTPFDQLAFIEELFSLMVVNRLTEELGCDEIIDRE
# Chain of UniProt Q5T6F0 (Q5T6F0 whole entry, looked up): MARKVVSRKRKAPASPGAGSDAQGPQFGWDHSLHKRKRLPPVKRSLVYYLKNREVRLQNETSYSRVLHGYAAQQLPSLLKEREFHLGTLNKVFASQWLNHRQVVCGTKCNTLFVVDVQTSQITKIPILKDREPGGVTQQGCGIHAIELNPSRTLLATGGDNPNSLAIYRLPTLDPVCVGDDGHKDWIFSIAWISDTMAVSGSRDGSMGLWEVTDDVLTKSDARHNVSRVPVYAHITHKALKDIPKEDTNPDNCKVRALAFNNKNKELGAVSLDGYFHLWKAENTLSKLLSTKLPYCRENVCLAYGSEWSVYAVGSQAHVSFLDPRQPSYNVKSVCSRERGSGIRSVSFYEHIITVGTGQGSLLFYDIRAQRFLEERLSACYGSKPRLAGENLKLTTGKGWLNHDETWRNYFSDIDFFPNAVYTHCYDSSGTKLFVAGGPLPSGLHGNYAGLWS
# Chain of UniProt Q9P2D6 (Q9P2D6 whole entry, looked up): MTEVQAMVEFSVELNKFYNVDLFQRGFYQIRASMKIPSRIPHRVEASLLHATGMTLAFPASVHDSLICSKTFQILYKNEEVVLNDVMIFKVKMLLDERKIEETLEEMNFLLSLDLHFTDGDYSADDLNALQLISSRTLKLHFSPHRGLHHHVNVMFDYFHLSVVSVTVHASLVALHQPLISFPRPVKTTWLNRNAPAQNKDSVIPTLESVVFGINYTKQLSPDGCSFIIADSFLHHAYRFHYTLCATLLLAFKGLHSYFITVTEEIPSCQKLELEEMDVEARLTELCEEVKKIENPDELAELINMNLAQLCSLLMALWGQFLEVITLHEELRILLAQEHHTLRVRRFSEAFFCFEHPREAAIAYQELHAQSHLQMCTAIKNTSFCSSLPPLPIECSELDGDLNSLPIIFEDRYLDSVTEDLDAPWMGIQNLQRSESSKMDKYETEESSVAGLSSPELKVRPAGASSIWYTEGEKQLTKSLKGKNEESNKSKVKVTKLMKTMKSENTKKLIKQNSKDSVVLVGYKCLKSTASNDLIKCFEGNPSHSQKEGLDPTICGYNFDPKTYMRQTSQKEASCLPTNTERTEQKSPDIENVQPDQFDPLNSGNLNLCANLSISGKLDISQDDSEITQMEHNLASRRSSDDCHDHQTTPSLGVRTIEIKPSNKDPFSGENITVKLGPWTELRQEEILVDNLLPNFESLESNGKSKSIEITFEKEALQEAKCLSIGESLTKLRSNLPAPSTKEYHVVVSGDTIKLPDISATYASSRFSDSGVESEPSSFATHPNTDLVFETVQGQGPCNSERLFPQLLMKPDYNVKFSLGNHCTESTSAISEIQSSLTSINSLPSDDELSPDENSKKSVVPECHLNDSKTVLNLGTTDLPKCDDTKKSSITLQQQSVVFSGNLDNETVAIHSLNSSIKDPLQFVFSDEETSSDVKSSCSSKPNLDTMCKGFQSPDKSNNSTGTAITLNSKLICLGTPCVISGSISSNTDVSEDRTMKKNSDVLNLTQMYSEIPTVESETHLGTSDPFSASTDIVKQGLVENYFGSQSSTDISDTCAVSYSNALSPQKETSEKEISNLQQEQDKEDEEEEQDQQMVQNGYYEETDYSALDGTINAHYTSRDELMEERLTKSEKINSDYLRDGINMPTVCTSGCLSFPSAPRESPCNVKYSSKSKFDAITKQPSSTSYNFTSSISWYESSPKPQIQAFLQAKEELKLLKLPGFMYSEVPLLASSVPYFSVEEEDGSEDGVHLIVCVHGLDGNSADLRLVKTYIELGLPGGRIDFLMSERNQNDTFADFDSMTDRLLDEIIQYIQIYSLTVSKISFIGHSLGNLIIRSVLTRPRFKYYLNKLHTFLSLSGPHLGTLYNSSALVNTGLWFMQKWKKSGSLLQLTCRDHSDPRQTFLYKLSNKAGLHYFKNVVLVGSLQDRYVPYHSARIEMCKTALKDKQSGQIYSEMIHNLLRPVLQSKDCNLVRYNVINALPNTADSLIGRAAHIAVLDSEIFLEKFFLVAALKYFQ
# Chain of UniProt Q96C92 (Q96C92 whole entry, looked up): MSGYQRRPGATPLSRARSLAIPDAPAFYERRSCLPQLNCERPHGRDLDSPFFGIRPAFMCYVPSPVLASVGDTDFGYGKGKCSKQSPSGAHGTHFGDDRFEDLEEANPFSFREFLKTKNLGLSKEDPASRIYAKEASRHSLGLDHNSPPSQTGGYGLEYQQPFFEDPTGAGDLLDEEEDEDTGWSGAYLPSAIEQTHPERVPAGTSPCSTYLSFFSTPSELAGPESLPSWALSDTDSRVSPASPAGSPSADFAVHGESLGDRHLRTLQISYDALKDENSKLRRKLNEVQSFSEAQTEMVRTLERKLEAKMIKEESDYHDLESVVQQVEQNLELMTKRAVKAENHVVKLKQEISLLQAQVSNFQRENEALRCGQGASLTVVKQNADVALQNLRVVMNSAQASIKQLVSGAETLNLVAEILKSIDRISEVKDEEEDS
# Chain of UniProt O75822 (O75822 whole entry, looked up): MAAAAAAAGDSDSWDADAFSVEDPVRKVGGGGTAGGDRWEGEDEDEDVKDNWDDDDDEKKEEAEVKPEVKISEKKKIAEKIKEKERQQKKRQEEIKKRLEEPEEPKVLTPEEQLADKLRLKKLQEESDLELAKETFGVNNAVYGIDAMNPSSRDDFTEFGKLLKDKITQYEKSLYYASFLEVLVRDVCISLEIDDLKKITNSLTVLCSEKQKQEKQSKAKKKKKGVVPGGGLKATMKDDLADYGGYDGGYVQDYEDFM
# Chain of UniProt Q6P1L5 (Q6P1L5 whole entry, looked up): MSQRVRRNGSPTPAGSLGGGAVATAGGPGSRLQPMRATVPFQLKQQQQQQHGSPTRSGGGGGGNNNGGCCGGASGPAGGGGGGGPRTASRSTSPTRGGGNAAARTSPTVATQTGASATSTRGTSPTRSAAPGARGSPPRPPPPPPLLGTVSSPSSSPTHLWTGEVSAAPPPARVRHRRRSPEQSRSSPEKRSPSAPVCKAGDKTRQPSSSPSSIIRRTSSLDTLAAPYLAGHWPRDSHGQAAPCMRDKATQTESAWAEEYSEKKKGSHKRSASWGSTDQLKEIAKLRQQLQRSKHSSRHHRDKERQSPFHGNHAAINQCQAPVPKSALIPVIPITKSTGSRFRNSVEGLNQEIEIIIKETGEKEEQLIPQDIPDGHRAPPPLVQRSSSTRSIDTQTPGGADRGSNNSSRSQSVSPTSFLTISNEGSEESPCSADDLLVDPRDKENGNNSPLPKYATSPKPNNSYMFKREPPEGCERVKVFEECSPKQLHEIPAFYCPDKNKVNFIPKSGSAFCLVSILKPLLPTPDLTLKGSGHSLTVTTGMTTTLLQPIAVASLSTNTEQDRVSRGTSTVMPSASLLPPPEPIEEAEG
target,measurement,setting,value
FAM135A (UniProt Q9P2D6),log2 fold change,[1],0.054
same,log2 fold change,[2],-0.138
same,log2 fold change,[3],-0.054
same,log2 fold change,[4],0.069
same,log2 fold change,[5],-0.024
same,log2 fold change,[6],-0.03
same,log2 fold change,[7],-0.088
DBNL (UniProt Q9UJU6),log2 fold change,[8],0.308
EPHX2 (UniProt E5RI53),log2 fold change,[9],-0.17
same,log2 fold change,[7],-0.058
ELOVL7 (UniProt A1L3X0),log2 fold change,[10],-0.088
same,log2 fold change,[8],-0.057
same,log2 fold change,[11],-0.001
same,log2 fold change,[7],-0.09
EID1 (UniProt Q9Y6B2),log2 fold change,[12],-0.438
same,log2 fold change,[1],-0.022
same,log2 fold change,[2],-0.084
same,log2 fold change,[3],-0.032
same,log2 fold change,[13],-0.097
same,log2 fold change,[14],0.208
same,log2 fold change,[4],-0.078
same,log2 fold change,[15],-0.055
same,log2 fold change,[6],0.086
same,log2 fold change,[16],-0.457
same,log2 fold change,[17],-0.156
same,log2 fold change,[7],-0.652
ENTR1 (UniProt Q96C92),log2 fold change,[10],0.003
same,log2 fold change,[13],0.259
same,log2 fold change,[5],-0.284
EIF3J isoform 2 (UniProt O75822),log2 fold change,[9],-0.033
same,log2 fold change,[1],-0.101
same,log2 fold change,[2],-0.016
same,log2 fold change,[10],0.017
same,log2 fold change,[3],-0.013
same,log2 fold change,[13],0.078
same,log2 fold change,[14],0.1
same,log2 fold change,[4],-0.094
same,log2 fold change,[11],-0.197
same,log2 fold change,[15],-0.102
same,log2 fold change,[5],0.023
same,log2 fold change,[6],-0.041
same,log2 fold change,[17],-0.11
same,log2 fold change,[7],0.002
DOLPP1 (UniProt Q86YN1),log2 fold change,[9],-0.089
same,log2 fold change,[1],0.035
same,log2 fold change,[2],-0.062
same,log2 fold change,[3],-0.023
same,log2 fold change,[8],-0.045
same,log2 fold change,[18],-0.006
same,log2 fold change,[13],0.075
same,log2 fold change,[14],0.021
same,log2 fold change,[11],-0.102
same,log2 fold change,[15],-0.053
same,log2 fold change,[5],-0.003
same,log2 fold change,[19],0.075
same,log2 fold change,[17],0.008
same,log2 fold change,[20],-0.007
DCAF12 (UniProt Q5T6F0),log2 fold change,[12],0.124
same,log2 fold change,[14],0.087
same,log2 fold change,[4],-0.025
same,log2 fold change,[15],-0.201
same,log2 fold change,[6],-0.003
same,log2 fold change,[16],-0.021
same,log2 fold change,[19],-0.033
same,log2 fold change,[17],0.051
same,log2 fold change,[20],0.055
"DDX46, A0A0C4DG89",log2 fold change,[1],0.151
same,log2 fold change,[2],-0.322
same,log2 fold change,[3],0.032
same,log2 fold change,[14],0.242
same,log2 fold change,[15],-0.177
same,log2 fold change,[17],-0.288
same,log2 fold change,[7],-0.148
EHBP1 (UniProt Q8NDI1),log2 fold change,[12],-0.154
same,log2 fold change,[8],-0.076
same,log2 fold change,[14],-0.586 (active)
same,log2 fold change,[11],-0.092
same,log2 fold change,[15],0.017
same,log2 fold change,[16],-0.034
same,log2 fold change,[19],-0.009
same,log2 fold change,[17],0.087
same,log2 fold change,[20],-0.14
FAM117B (UniProt Q6P1L5),log2 fold change,[12],0.01
same,log2 fold change,[10],0.207
same,log2 fold change,[8],-0.029
same,log2 fold change,[18],0.072
same,log2 fold change,[11],-0.159
same,log2 fold change,[5],0.229
same,log2 fold change,[16],0.059
same,log2 fold change,[19],-0.047
same,log2 fold change,[7],-0.144
same,log2 fold change,[20],0.105
CWF19L2 (UniProt Q2TBE0),log2 fold change,[12],-0.285
same,log2 fold change,[10],0.118
same,log2 fold change,[8],-0.102
same,log2 fold change,[18],0.001
same,log2 fold change,[13],0.083
same,log2 fold change,[4],0.129
same,log2 fold change,[11],0.013
same,log2 fold change,[6],-0.134
same,log2 fold change,[16],-0.184
same,log2 fold change,[19],0.13
same,log2 fold change,[20],-0.001
